Experimental data as given in PubChem BioAssay (Tox21).
Values joined by “and” are separate entries in the source; they are usually repeats but may differ in a detail not shown here. Equal entries are not always repeated. Results filed as inconclusive are left out. Entries that show only a call come without a potency. Active and inactive are the calls of the source. Calls follow the shape of the dose curve; as a rule, active = well fitted cell-killing curve with a large enough effect in the repeat runs; inconclusive = weak or mixed curves; inactive = no such curve, though single readings can be large or run the other way.

Test: qHTS assay for identifying genotoxic compounds that show differential cytotoxicity against isogenic chicken DT40 cell lines with known DNA damage response pathways - Rad54/Ku70 mutant cell line (AID 743015); also: nearly all actives have a fitted effect of over 60% in size
Details: DT40 Rad54/Ku70 mutant viability, CellTiter-Glo, 40 h; series mostly up to 66.8 µM
Excerpt: National Center for Advancing Translational Sciences [NCATS]
NIH Chemical Genomics Center [NCGC]
U.S. Environmental Protection Agency [EPA]
National Institutes of Environmental Health Sciences [NIEHS]
National Toxicology Program [NTP]
U.S. Food and Drug Administration [FDA]
DNA repair pathways play a critical role in cellular homeostasis by repairing DNA damage induced by endogenous processes and xenobiotics. Isogenic chicken DT40 cell lines deficient in different DNA repair pathways can be used to identify genotoxic compounds and aid in characterizing the nature of the DNA damage induced. Two DNA repair-deficient cell lines with disrupted genes, Rad54/Ku70 or Rev3, were used to screen the Tox21 10K compound library. Possible genotoxicity was based on the presence of a significant increase in cytotoxicity in one or more of the DNA repair-deficient cell lines compared to that observed in the parental DNA repair-proficient cell line. CellTiter Glo viability assay (Promega, Madison, WI) was used to measure cell viability in these cells after compound treatment. This assay includes the data from the Rad54/Ku70 mutant cell line.
Tox21 Assay Protocol Summary:
300 DT40 mutant cells in 5 uL/well were dispensed into white, solid-bottom 1536-well plates using a Multidrop Combi (ThermoFisher Scientific, Waltham, MA) dispenser. After the assay plates were incubated at 37 C/5% CO2 for approximately 0.5 hour, 23 nL of compounds dissolved in DMSO, positive controls or DMSO only was transferred into the assay plate by a pintool work station (Kalypsys, San Diego, CA). The assay plates were incubated at 37 C/5% CO2 for 40 hours. After 5 uL per well of CellTiter-Glo reagent was added into each well of the assay plates, the plates were incubated for 30 min at room temperature and the luminescence intensity of the plates was measured using a ViewLux (PerkinElmer, Shelton, CT) plate reader.
Potency is read from the fitted curve at half-maximal effect.

Compound	Potency
CN1C(CCl)Nc2cc(Cl)c(S(N)(=O)=O)cc2S1(=O)=O (stereo not given)	29.8 µM (active)
BrCCOc1ccccc1	inactive
COC(C)(C)CC(C)=O	61.1 µM (active)
CC(=O)OC/C=C(/C)CCC=C(C)C	inactive
CN(C)CCc1c[nH]c2ccc(C[C@H]3COC(=O)N3)cc12	inactive
CNCCc1ccccn1	inactive
CC(C)C[P+](C)(CC(C)C)CC(C)C	inactive
CCO[Si](CC(C)C)(OCC)OCC	inactive
Cc1nc2ccc(Cl)cc2[nH]1	inactive
O=C(O)COc1ccc2ccccc2c1	inactive
COc1cc2nc(N3CCN(C(=O)C4CCCO4)CC3)nc(N)c2cc1OC (stereo not given)	inactive
COCc1nnc(-c2ccc[n+]([O-])c2)n1-c1c(Cl)c(Cl)cc2[nH]c(=O)c(=O)[nH]c12	inactive
CCCCCCC(O)CO (stereo not given)	inactive
CC(C)C(C)C	inactive
COC(=O)c1ccc(C(=O)O)cc1	inactive
CCOC(=O)c1ccc(N(C)C)cc1	inactive
CC(C)(Sc1cc(C(C)(C)C)c(O)c(C(C)(C)C)c1)Sc1cc(C(C)(C)C)c(O)c(C(C)(C)C)c1	inactive
C=CCN1CCc2nc(N)sc2CC1	inactive
CN(C)CCC[C@@]1(c2ccc(F)cc2)OCc2cc(C#N)ccc21	inactive
CC(=O)OC1CCC(C(C)(C)C)CC1 (stereo not given)	inactive

Compound	Potency
C[C@@H]1NC(=O)[C@@H](N)CNC(=O)[C@H](C2CCNC(N)=N2)NC(=O)/C(=C/NC(N)=O)NC(=O)[C@H](CNC(=O)C[C@@H](N)CCCN)NC1=O (stereo not given in full)	inactive
NNC(=O)CCCCC(=O)NN	inactive
CCC(=O)OCCOc1ccccc1	inactive
Cc1ccc(NC(N)=O)cc1	inactive
COc1ccc(Cl)cc1C	inactive
O=C(O)Cc1c(Cl)ccc(Cl)c1Cl	inactive
Cc1cc(C)c(N)c(Cl)c1	inactive
CCCCCCCCCCCCCC(=O)OCC	inactive
C=CCOC(=O)CCCCCCCC	inactive
CCCCCCCCCCCCCCCC(=O)OC	inactive
C=CC(=O)OCC[N+](C)(C)C	inactive
N=C(N)S(=O)O	inactive
CCCCCCCC(=O)N(C)C	inactive
O=C(O)CCCCCCCCCC(=O)O	27.3 µM (active)
CCCCCCCCCCCCCCBr	inactive
C[C@]12C=CC(=O)C=C1[C@@H](F)C[C@@H]1[C@@H]2[C@@H](O)C[C@@]2(C)[C@H]1CC[C@]2(O)C(=O)CO	23.7 µM (active) and 26.6 µM (active)
O=c1c(O)c(O)c1=O	inactive
CCCCCCCOC(C)=O	inactive
CCCC(=O)OC	inactive
CC/C=C\CCCCCCCCCCOC(C)=O	inactive
